The panel holds about 83,000 compounds, 20% with a hit somewhere; the sample as a whole holds those more often.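 Each cell line was grown in a 96-well plate and treated with one concentration of compound for 48 hours. Values below 10 were considered active.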 Unmarked numbers belong to inactive results. Active and inactive are the calls of the source.
What was measured:
Assay in all cases: NCI-60 one-dose screen, 48 h (100 = growth as untreated, 0 = no growth, -100 = all killed)
Conditions in all cases: 10 µM
[1] = test system: K-562 leukemia
[2] = test system: MALME-3M melanoma
[3] = test system: MDA-MB-231 breast
[4] = test system: RXF 393 renal
[5] = test system: SF-268 CNS
[6] = test system: SF-295 CNS
[7] = test system: SF-539 CNS
[8] = test system: UACC-257 melanoma
[9] = test system: M14 melanoma
[10] = test system: HCT-15 colon

Row | SMILES | growth [1] | growth [2] | growth [3] | growth [4] | growth [5] | growth [6] | growth [7] | growth [8] | growth [9] | growth [10]
1 | Cc1cccc2c1O/C(=C\c1ccc([N+](=O)[O-])o1)C2=O | -44.2% (active) | -32.4% (active) | -47.3% (active) | -80.8% (active) | -39.8% (active) | 31.1% | -59.2% (active) | -65% (active) | -54.1% (active) | -55.2% (active)
2 | C[C@@H]1C=C2C(=O)O[C@@H]3CC[C@H](C1)[C@]23O | 27.5% | 93.2% | 89% | 9.76% (active) | 93.3% | 114% | 90.8% | 46.8% | 80.2% | 62.5%
3 | Cc1ccc(NC(=O)Nc2c(Cl)cccc2Cl)cn1 | 47.7% | 109% | 95.4% | 77.3% | 116% | 117% | 97.7% | 99.6% | 96.1% | 100%
4 | O=C1/C(=C/c2ccc([N+](=O)[O-])s2)Oc2ccccc21 | -14.5% (active) | -60.9% (active) | -70.3% (active) | -81.1% (active) | -54.2% (active) | -37.4% (active) | -77% (active) | -54.6% (active) | -40.9% (active) | -15.5% (active)
5 | CN(C)CCN=c1nc2c(c(N)n1-c1ccccc1)c(=S)n(-c1ccccc1)c(=S)n2-c1ccccc1 | -11.4% (active) | -89.5% (active) | -13% (active) | -39.1% (active) | 24% | -61.5% (active) | -86.9% (active) | -74.6% (active) | -84.4% (active) | 18.8%
6 | C=C(Cl)[C@@](Cl)(CBr)CC[C@@H](Br)C(C)(C)Cl | 8.41% (active) | 102% | -78.2% (active) | -5.37% (active) | 1.89% (active) | -48.4% (active) | -81.9% (active) | -66.7% (active) | 89.1% | -63.8% (active)
7 | COc1ccccc1/C=C/C(=O)c1ccccc1 | 6.19% (active) | 90.8% | 80.5% | 92% | 87.9% | 101% | 92% | 94.3% | 85.7% | 61.6%
8 | C=C1c2c(C)nn(-c3ccc(OC)cc3)c2N(C)C23C[C@@H]1C1(C)c4c(C)nn(-c5ccc(OC)cc5)c4N(C)C(C)(C[C@H]12)C3 (stereo not given in full) | 15.5% | 53.9% | 39.7% | 67.9% | 36.8% | 101% | 62.5% | 26.8% | 40% | 26.3%
9 | COc1cc2nc(Nc3cccc(C(=O)O)c3)nc(N)c2cc1OC | 108% | 111% | 86.8% | 106% | 95.3% | 96.4% | 97% | 97.5% | -45.1% (active) | 102%
10 | CCCCCCCNc1nc(C=O)ncc1-c1ccc(C(F)(F)F)cc1 | 89.4% | 86.8% | 117% | 97% | 98.8% | 103% | 107% | 107% | 102% | 97.6%
11 | CN(C)CCN1C(=O)c2cccc3c(-c4ccc5ncn(C6CCCCC6)c5c4)ccc(c23)C1=O | 6.76% (active) | 30.8% | 33.6% | 26.3% | 35.8% | 23.1% | 31.9% | 23.1% | 30.2% | 12.5%
12 | N=C(N)c1ccc(-c2ccc(-c3cccs3)s2)s1 | -68% (active) | -73.9% (active) | -74.3% (active) | -91.7% (active) | -29.3% (active) | -79.5% (active) | 25.9% | -68.5% (active) | -79.5% (active) | -68.4% (active)
13 | N#Cc1cccc(OCc2nc(N)nc(N)c2-c2ccc(Cl)c(Cl)c2)c1 | 14.6% | 33.6% | 51.4% | 43.7% | 28.4% | -7% (active) | 22.6% | 11.1% | 23.2% | 17.7%
14 | Cc1ccc(CC#N)cc1C | 73.8% | 121% | 97.2% | 83.2% | 86.2% | 93% | 87.5% | 127% | 96.9% | 95.4%
15 | CCCC1(CC(=O)O)OCCc2c1[nH]c1ccccc21 (stereo not given) | 156% | 98.8% | 103% | 100% | 103% | 102% | 112% | 103% | 112% | 107%
16 | COc1ccc(-c2nn(-c3cccc(NC(=O)Nc4cccc(C(F)(F)F)c4)c3)cc2-c2ccncc2)cc1Cl | 8.89% (active) | -10.4% (active) | 1.25% (active) | 23.2% | 23.5% | 5.07% (active) | 16.2% | -5.98% (active) | 4.56% (active) | 23.5%
17 | Cc1ccc(C(=O)N2C/C(=C/c3ccc(F)cc3)C(=O)/C(=C/c3ccc(F)cc3)C2)cc1 | 44.2% | 98.5% | 83.4% | 90.4% | 85.2% | 92.5% | 93.2% | 94.4% | 84.8% | 95.1%
18 | COc1cc(NC(=O)CCSc2nc3ccc(Cl)cc3c(=O)n2Cc2ccccc2)cc(OC)c1OC | 67.1% | 84.3% | 51.2% | 57.2% | 95.1% | 66.2% | 26.8% | 61% | 75.2% | 72.5%
19 | COc1ccc(-c2nc(-c3nc4cc(Cl)c(Cl)cc4[nH]3)c3ccccn23)cc1 | 59.8% | 18% | -18.3% (active) | -39.4% (active) | 21% | 13.9% | 8.32% (active) | 63.6% | 70.1% | 76.7%
20 | CCC(=O)N1C/C(=C/c2ccc(OC)cc2)C(=O)/C(=C/c2ccc(OC)cc2)C1 | 1.72% (active) | -9.29% (active) | 19.4% | -66.7% (active) | 24% | -5.17% (active) | 54.7% | 43.4% | -16.5% (active) | 4.21% (active)
21 | CSC1=NCCCC1 | 104% | 109% | 123% | 108% | 109% | 110% | 111% | 100% | 108% | 101%
22 | Cc1cc(Cc2cc(C)c(O)c(C)c2)cc(C)c1O | 13.2% | 46.5% | 59.6% | 58.1% | 64.1% | 42.6% | 37.2% | 51.5% | 29.9% | 38.2%
23 | N#CCCN1C/C(=C/c2ccc(Cl)cc2)C(=O)/C(=C/c2ccc(Cl)cc2)C1 | 3.1% (active) | -52.8% (active) | -18.5% (active) | -94.3% (active) | -38.6% (active) | -22.3% (active) | -50% (active) | -53.4% (active) | -44.1% (active) | 2.04% (active)
24 | O=C1C(=O)c2ccccc2C(O)=C1CCCc1ccc(C2CCCCCC2)cc1 | 23.7% | 13.5% | 68.4% | 68.1% | 53.9% | -0.205% (active) | 37.9% | 44% | 49.3% | 25.2%
25 | COc1cc(-c2cc(/C=C/C(=O)c3ccc(F)c(F)c3)[nH]n2)cc(OC)c1OC | 29.8% | 72.5% | 49.7% | 76.9% | 61.7% | 10.4% | 65.6% | 80.8% | 67.9% | 46.6%
26 | CCC(=O)N1C/C(=C/c2ccc(Br)cc2)C(=O)/C(=C/c2ccc(Br)cc2)C1 | 0.563% (active) | -67.9% (active) | -46.7% (active) | -92.7% (active) | -38.5% (active) | -34.7% (active) | -81.2% (active) | -46.1% (active) | -76.6% (active) | -32.3% (active)

From PubChem BioAssay (NCI)
